PMC8384837, “Expanding the binding specificity for RNA recognition by a PUF domain”

Biological target: PUM1 PUF domain R4-AFP (Homo sapiens, UniProt Q14671 828-1176, N971A;H972F;Q975P)
Assay: yeast three-hybrid, YBZ-1, SC-Leu-His + 0.5 mM 3-AT, 4 days
Details: tags: N-Gal4 AD-HA kept; label: inside an RPR1-promoter hybrid RNA with tandem MS2 sites; ssRNA
In short: (§1)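 Pumilio-1 PUF domain libraries, randomized at the three base-contacting residues of each repeat, were co-expressed with matching RNA elements from a centromeric plasmid in strain YBZ-1, which carries a LexA–MS2 coat fusion and a HIS3 reporter. Transformants grew for four days on SC-Leu (input) or on SC-Leu-His + 0.5 mM 3-AT (selection), and the repeat regions were PCR-amplified and Illumina-sequenced. The interaction score is the log change in variant frequency from input to selection. That logarithm is base 2, with a pseudocount of 1 where a variant was absent.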

Chain of PUM1 PUF domain R4-AFP (Q14671 828-1176 N971A/H972F/Q975P): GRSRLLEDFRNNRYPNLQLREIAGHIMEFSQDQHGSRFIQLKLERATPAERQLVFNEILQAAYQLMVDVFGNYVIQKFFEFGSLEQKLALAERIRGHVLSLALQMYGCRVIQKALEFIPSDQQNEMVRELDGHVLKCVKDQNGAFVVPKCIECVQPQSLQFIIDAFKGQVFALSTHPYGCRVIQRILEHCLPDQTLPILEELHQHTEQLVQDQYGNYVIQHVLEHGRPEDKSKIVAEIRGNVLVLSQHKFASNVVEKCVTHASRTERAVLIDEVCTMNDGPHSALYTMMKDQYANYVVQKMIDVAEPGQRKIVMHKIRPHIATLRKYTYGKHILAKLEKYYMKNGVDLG

| Sequence | binding signal |
| --- | --- |
| GGCUAGAACUAGUGGAUCCCCCGGCGCCCGGCGGCUCGAGCCCGGGUAAGUGUACAUAGUCUGCAUGCCGCCGGGCGCCAUGCCUGCAGGUCGACUCUAGAAAACAUG | 6.13 log2 enrichment (interaction score) |
| GGCUAGAACUAGUGGAUCCCCCGGCGCCCGGCGGCUCGAGCCCGGGUAAGUGUAAAUAGUCUGCAUGCCGCCGGGCGCCAUGCCUGCAGGUCGACUCUAGAAAACAUG | 3.88 log2 enrichment (interaction score) |
| GGCUAGAACUAGUGGAUCCCCCGGCGCCCGGCGGCUCGAGCCCGGGUAAGUGUAUAUAGUCUGCAUGCCGCCGGGCGCCAUGCCUGCAGGUCGACUCUAGAAAACAUG | 5 log2 enrichment (interaction score) |

Biological target: PUM1 PUF domain R5-KQT (Homo sapiens, UniProt Q14671 828-1176, C1007K;R1008Q;Q1011T)
Assay: as above
Details: tags: N-Gal4 AD-HA kept; label: inside an RPR1-promoter hybrid RNA with tandem MS2 sites; ssRNA
In short: as §1

Chain of PUM1 PUF domain R5-KQT (Q14671 828-1176 C1007K/R1008Q/Q1011T): as the sequence (Q14671 828-1176 N971A/H972F/Q975P) above, with A144N, F145H, P148Q, C180K, R181Q, Q184T counted along it

| Sequence | binding signal |
| --- | --- |
| GGCUAGAACUAGUGGAUCCCCCGGCGCCCGGCGGCUCGAGCCCGGGUAAGUGUUAAUAGUCUGCAUGCCGCCGGGCGCCAUGCCUGCAGGUCGACUCUAGAAAACAUG | 2.84 log2 enrichment (interaction score) |
| GGCUAGAACUAGUGGAUCCCCCGGCGCCCGGCGGCUCGAGCCCGGGUAAGUGUCAAUAGUCUGCAUGCCGCCGGGCGCCAUGCCUGCAGGUCGACUCUAGAAAACAUG | 4.51 log2 enrichment (interaction score) |
| GGCUAGAACUAGUGGAUCCCCCGGCGCCCGGCGGCUCGAGCCCGGGUAAGUGUAAAUAGUCUGCAUGCCGCCGGGCGCCAUGCCUGCAGGUCGACUCUAGAAAACAUG | 2.17 log2 enrichment (interaction score) |
